Entries with a potency or affinity are not part of this list.

Drawing on ChEMBL document CHEMBL4513149, “CO-ADD screening of MMV (CH) - MMV compounds” (2021), this text covers Inhibition for 29 compounds.

The test system of one experiment is Klebsiella pneumoniae. Conditions: Concentration 20 uM; ASSAY_TEST Inhibition of Bacterial Growth; detection method Absorption (OD600); MEDIA CAMHB; plate type 384well; NBS; CORNING #3640; time 18 hr.
The test system of the next experiment is Candida albicans. Conditions: 20 µM.
The next experiment has as its system Cryptococcus neoformans. Conditions: Concentration 20 uM; ASSAY_TEST Inhibition of Fungal Growth; detection method Resazurin; Absorption (OD600-OD570); plate type 384well; NBS; CORNING #3640. On the technique in general: The colour change of resazurin is a common sign of viable cells or microbes.

Broadly, the Inhibition is the change of the read-out against control, counted positive when it falls. Regarding `FC(F)(F)c1cc(NCCc2ccccc2)nc(-c2ccccn2)n1`, the values for the Inhibition in the experiment with Klebsiella pneumoniae, with Candida albicans and in the experiment with Cryptococcus neoformans were -3.94%, 1.73% and -6.05%, respectively.
For `Cl.NCC(c1cccs1)S(=O)(=O)c1ccccc1` (configuration not stated), the Inhibition was -0.58% in the experiment with Klebsiella pneumoniae, 3.86% in the experiment with Candida albicans and -1.15% in the experiment on Cryptococcus neoformans.
Consider `Cc1cc(C)nc(-n2nc(C)cc2Nc2ccccc2)n1`, for which the Inhibition is 15.33% with Klebsiella pneumoniae, 11.7% in the experiment with Candida albicans and 39.43% with Cryptococcus neoformans.
The corresponding values for `CC(C)(C)n1nc(Cc2ccc(F)c(Cl)c2)c2c(N)ncnc21` are 9.52%, 4.75% and -6.05%.
On the same counts, the results for `CNc1nnc(Sc2cnn(-c3ccccc3)c(=O)c2Cl)s1` are 0.48%, 4.99% and -9.44%.
For `CCc1cc(=O)n(C)c(SC(C)C(=O)Nc2ccc(F)cc2)n1` (configuration not stated), the Inhibition is 3.6% with Klebsiella pneumoniae, 0.76% in the experiment with Candida albicans and -9.3% in the experiment with Cryptococcus neoformans.
On the same counts, the results for `CC(C)(C)C(=O)N(CCCCCCN1C[C@H](O)[C@@H](O)[C@H](O)[C@H]1CO)C1CCCCCC1` are 7.47%, 0.83% and -2.01%.
Regarding `CC(C)(C)c1cc(C(=O)Nc2cccnc2)cc(C(=O)Nc2cccnc2)c1`, the Inhibition is 16.7% in the experiment with Klebsiella pneumoniae, 3.35% with Candida albicans and -7.29% in the experiment on Cryptococcus neoformans.
In the case of `COc1ccc(C2(C(=O)Nc3ccc(Br)cc3)CCCC2)cc1`, the Inhibition with Klebsiella pneumoniae was 17.05%; in the experiment with Candida albicans, 4.64%; with Cryptococcus neoformans, -2.31%.
As for `O=C(c1ccc(F)cc1)N(CCNc1ccccc1)c1ccccc1`, the figures for the Inhibition in the experiment with Klebsiella pneumoniae, with Candida albicans and with Cryptococcus neoformans were 12.15%, 5.49% and -9.35%, respectively.
On to `FC(F)(F)c1ccc(N(c2cccnc2)C2CCN(c3ccc(C(F)(F)F)cn3)CC2)cc1`, for which the Inhibition was 14.96% in the experiment on Klebsiella pneumoniae, 2.59% with Candida albicans and -3.19% in the experiment with Cryptococcus neoformans.
Take `Cc1cc2nc(NC(=O)C(C)(C)C)nc(Cl)c2n1Cc1ccc(Cl)cc1`: the values for the Inhibition in the experiment on Klebsiella pneumoniae, with Candida albicans and in the experiment with Cryptococcus neoformans were 1.22%, 3.57% and -0.22%, respectively.
The corresponding values for `COc1ccc(CCN2CCC(NCc3cccc(N(C)C)c3)CC2)cc1` are 7.89%, 3.48% and -2.71%.
As for `O=C(N[C@H](Cc1ccccc1)C(=O)Nc1ccccc1N1CCOCC1)c1cccs1`, the Inhibition in the experiment with Klebsiella pneumoniae was 11.64%; with Candida albicans, 3.1%; with Cryptococcus neoformans, -4.85%.
In the case of `Cc1ccccc1C(=O)N1N=C(Nc2ccccc2)SC1(C)C`, the Inhibition in the experiment on Klebsiella pneumoniae is 6.87%; in the experiment with Candida albicans, 4%; in the experiment on Cryptococcus neoformans, -7.29%.
Regarding `COc1ccc(C2CC(c3cccs3)=NN2C(=O)c2ccco2)cc1OC` (configuration not stated), the values for the Inhibition with Klebsiella pneumoniae, in the experiment with Candida albicans and with Cryptococcus neoformans were 20.7%, 5.76% and -8.05%, respectively.
The corresponding values for `CC1=Nc2ccc(Cl)cc2C(O)(c2ccc(C)cc2)N1CCN1CCCCC1` (configuration not stated) are 18.59%, 3.13% and -4.53%.
With `CC(C(=O)Nc1ccc2oc(-c3ccncc3)nc2c1)c1ccccc1` (configuration not stated), the Inhibition with Klebsiella pneumoniae is 10.68%; in the experiment on Candida albicans, 3.28%; in the experiment with Cryptococcus neoformans, -12.41%.
With `COc1cccc(NC(=O)c2c(NC(=O)c3cccnc3)sc3c2CCC3)c1`, the Inhibition with Klebsiella pneumoniae is 13.46%; in the experiment on Candida albicans it was 9.13%; with Cryptococcus neoformans, -5.87%.
The corresponding values for `CCCCc1ccc(C(=O)Nc2nccc3ccccc23)nc1` are 7.3%, 6.07% and -8.5%.
On to `CC1CCCCN1C(=O)NCCc1coc(-c2ccc(F)cc2)n1` (configuration not stated), for which the Inhibition with Klebsiella pneumoniae is 15.76%; in the experiment with Candida albicans, 3.66%; in the experiment on Cryptococcus neoformans it was -14.62%.
On the same counts, the results for `O=C(C1CCN(c2nnc(-n3cccc3)s2)CC1)N1CCC(Cc2ccccc2)CC1` are 11.79%, 4.63% and -9.35%.
On the same counts, the results for `COc1ccc(-c2nc(-c3cccc(NC(=O)Cc4ccc(F)cc4)c3)no2)cc1OC` are 13.72%, 23% and -5.03%.
Turning to `Cc1nc2ccccn2c1C(=O)NCc1ccc(Cl)cc1`, the Inhibition in the experiment on Klebsiella pneumoniae is 17.8%; in the experiment on Candida albicans it was 2.86%; in the experiment with Cryptococcus neoformans, -5.69%.
The corresponding values for `Cc1noc(C)c1COc1cccc(C(=O)N=c2[nH]cccc2C)c1` are 14.67%, 1.92% and -9.25%.
As to `CN1CCN(c2nccc3[nH]c(-c4cccc(F)c4)cc23)CC1`, the Inhibition in the experiment on Klebsiella pneumoniae was 12.23%; in the experiment with Candida albicans, 5.85%; with Cryptococcus neoformans, 5.1%.
The corresponding values for `O=C(c1[nH]nc2c1CCCC2)N1CCN(Cc2ccc3c(c2)OCO3)CC1` are 7.71%, 2.93% and -11.77%.
On the same counts, the results for `COC(=O)c1c(NC(=O)c2c(F)c(F)c(F)c(F)c2F)sc2c1CCCCC2` are 11.31%, 6.8% and -13.49%.
The corresponding values for `c1ccc2c(c1)CN(CC1CC1)CC1(CCN(Cc3c[nH]c4cnccc34)CC1)O2` are 8.97%, 4.16% and -4.09%.
